Consider 37 compounds from PubChem BioAssay (NCATS).

Inconclusive results are not listed. A call without a number means that no potency is given here. The source made the active and inactive calls. Calls follow the shape of the dose curve; as a rule, active = well fitted curve in the direction sought with a large enough effect; inconclusive = small, poorly fitted or top-dose-only effect, or another doubt; inactive = no such curve, though single readings can be large; an effect the other way counts as inactive or inconclusive.

Chain of Cytochrome P450 2C19 (Homo sapiens) (P33261 whole entry, looked up): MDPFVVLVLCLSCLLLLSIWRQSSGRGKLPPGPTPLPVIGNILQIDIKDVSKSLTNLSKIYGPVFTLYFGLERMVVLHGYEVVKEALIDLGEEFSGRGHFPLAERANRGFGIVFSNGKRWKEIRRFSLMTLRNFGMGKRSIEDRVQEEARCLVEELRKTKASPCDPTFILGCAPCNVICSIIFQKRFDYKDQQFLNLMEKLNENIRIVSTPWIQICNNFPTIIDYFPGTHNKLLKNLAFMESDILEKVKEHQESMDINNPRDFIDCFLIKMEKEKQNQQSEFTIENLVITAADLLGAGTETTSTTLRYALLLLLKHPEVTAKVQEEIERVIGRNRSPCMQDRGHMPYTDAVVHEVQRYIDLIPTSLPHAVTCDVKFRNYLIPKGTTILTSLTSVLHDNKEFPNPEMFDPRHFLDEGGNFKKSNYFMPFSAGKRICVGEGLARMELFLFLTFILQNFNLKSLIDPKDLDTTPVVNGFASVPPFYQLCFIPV

The first experiment concerns the target Cytochrome P450 2C19 (Homo sapiens) (UniProt P33261). Nature of the experiment: qHTS Assay for Inhibitors and Substrates of Cytochrome P450 2C19 (AID 899). Also: nearly all actives have a fitted effect of over 60% in size. Also: potency is read from the fitted curve at half-maximal effect. The following applies: recombinant CYP2C19, luciferin-H EGE luminescence; series mostly up to 57.1 µM. In a few lines: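 NADPH-dependent conversion of Luciferin-H EGE (10uM, at KM) by 5nM enzyme in 50mM KPO4, 60 min at 37C following 10 min compound preincubation. Stopped with luciferin detection buffer; luminescence read after 20 min.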
In the case of `Cc1ccc(C(=O)O[C@@H](C(=O)O)[C@@H](OC(=O)c2ccc(C)cc2)C(=O)O)cc1` (tested in a mixture with another compound), the Potency entry is “inactive”. Same read-out and setting: as for `O=NN(Cc1ccc(Cl)cc1)[C@@H](C(=O)O)c1ccccc1`, the figure is 0.398 µM (active).

Turning to `C=C(Br)CN(C)CC(=C)Br`, the activity, negative = inhibition is 46.7% [at 11.4 µM] (inactive). Still for that read-out and setting: as for `C[C@@]12CC[C@H]3[C@H](CC=C4C[C@@H](O)CC[C@@]43C)[C@@H]1CC[C@@H]2N(CCO)CCO`, the figure is 79.2% [at 11.4 µM] (inactive).

Turning to `C[C@H](CCC(=O)O)[C@H]1CC[C@]2(C)[C@@H]3C(=O)C[C@H]4C(C)(C)[C@@H](O)CC[C@]4(C)[C@H]3C(=O)C[C@@]12C`, the activity, negative = inhibition is 60.6% [at 11.4 µM] (inactive). Turning to `N[C@H](CCC(=O)N[C@H](CSN=O)C(=O)NCC(=O)O)C(=O)O`, the Potency is 1.58 µM (active).

With `C[C@@H]1OC=C2[C@@H](O)[C@H]3O[C@H]3C(=O)[C@@]23[C@H]1[C@H]1C2=C([C@@H](O)[C@H]4O[C@@H]4C2=O)[C@@H]3O[C@@H]1C`, the activity, negative = inhibition is 53.9% [at 11.4 µM] (inactive). For `C=C(CO)[C@H]1Cc2c(ccc3c2O[C@H]2COc4cc(OC)c(OC)cc4[C@@H]2C3=O)O1`, the Potency is 5.01 µM (active).

Another experiment deals with Alpha-galactosidase (Coffea arabica) (UniProt Q42656). Nature of the experiment: Counterscreen for Glucocerebrosidase Inhibitors: qHTS Assay for Coffee Bean alpha-Galactosidase at pH 4.5 (AID 957). Particulars: purified coffee bean alpha-galactosidase, fluorogenic substrate; series mostly up to 76.9 µM. The method, boiled down: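 AC50 values derive from Hill-equation modeling of concentration-response data, normalized to no-enzyme and full-activity controls. The pH 4.5 citrate assay used 2 nM coffee bean enzyme and 80 uM fluorogenic substrate for 20 min.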
Chain of Alpha-galactosidase (Coffea arabica) (Q42656 whole entry, looked up): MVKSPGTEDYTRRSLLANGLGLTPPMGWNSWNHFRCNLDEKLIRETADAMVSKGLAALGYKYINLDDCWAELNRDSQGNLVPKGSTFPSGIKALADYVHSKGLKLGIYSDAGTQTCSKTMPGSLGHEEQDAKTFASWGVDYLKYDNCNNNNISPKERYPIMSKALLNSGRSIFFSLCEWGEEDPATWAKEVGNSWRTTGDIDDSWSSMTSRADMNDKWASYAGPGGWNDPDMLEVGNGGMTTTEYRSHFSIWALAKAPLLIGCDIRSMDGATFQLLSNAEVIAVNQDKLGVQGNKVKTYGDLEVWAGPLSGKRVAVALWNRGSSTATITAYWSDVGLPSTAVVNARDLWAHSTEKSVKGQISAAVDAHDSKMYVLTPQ
A general note: Counterscreens check selectivity or assay interference.
Turning to `Cc1ccccc1CNc1ncnc2c1ncn2[C@@H]1O[C@@H](CO)[C@H](O)[C@@H]1O`, the compound was classed as inactive. Take `Cc1ccc(C(=O)O[C@@H](C(=O)O)[C@@H](OC(=O)c2ccc(C)cc2)C(=O)O)cc1` (tested in a mixture with another compound): the compound was called inactive. Still for that read-out and setting: as for `Nc1ncnc2c1ncn2[C@@H]1CCCO1`, the entry is “inactive”; as for `CC(=O)O[C@@H]1[C@H]([N+]2(C)CCCCC2)C[C@@H]2[C@@H]3CC[C@@H]4C[C@@H](OC(C)=O)[C@H]([N+]5(C)CCCCC5)C[C@@]4(C)[C@H]3CC[C@]21C`, “inactive”; as for `Nc1nc(Nc2ccccc2)nc2c1ncn2[C@@H]1O[C@@H](CO)[C@H](O)[C@@H]1O`, “inactive”. On to `Oc1cc2c(cc1O)[C@H](c1ccccc1)CNCC2`, for which the outcome was inactive.

With `COc1ccc2c(c1)CCC1C2CC[C@]2(C)[C@H](NCCCCCCN3C(=O)C=CC3=O)CC[C@@H]12` (stereo not given in full), the compound was classed as inactive. For the compound `CN1[C@@H](CC(=O)c2ccccc2)CCC[C@@H]1C[C@@H](O)c1ccccc1`, the result was inactive. On the same count and under the same terms, as for `C[C@@H]([C@H](O)c1ccc(O)cc1)N1CCC(Cc2ccccc2)CC1`, the entry is “inactive”; as for `NC(=O)c1ncn([C@@H]2O[C@@H](CO)[C@@H](O)[C@H]2O)c1O`, “inactive”; as for `CCCC[C@]1(C2CCCC2)Cc2cc(OCC(=O)O)c(Cl)c(Cl)c2C1=O`, “inactive”. Still for that read-out and setting: as for `Cn1cc(C(F)(F)F)nc1-c1ccc(OC[C@@H](O)CNCCOc2ccc(O)c(C(N)=O)c2)cc1`, the entry is “inactive”. As for `CC[C@@H]1CN2CCc3cc(OC)c(OC)cc3[C@H]2C[C@@H]1C[C@@H]1NCCc2cc(OC)c(OC)cc21`, the compound was classed as inactive. The same measure, in the same setting: as for `O=C1CC[C@H](N2C(=O)c3ccccc3C2=O)C(=O)N1`, the entry is “inactive”; as for `CC[C@H](C)N(C)C(=O)c1cc2ccccc2c(-c2ccccc2Cl)n1`, “inactive”. `CC(=O)OCC1=C(C(=O)O)N2C(=O)[C@@H](NC(=O)Cc3cccs3)[C@@H]2SC1`: the result was inactive.

On to `NCCC[C@@](N)(C(=O)O)C(F)F`, for which the outcome was inactive. Same read-out and setting: as for `O=C(O)[C@H]1CCCNC1`, the entry is “inactive”; as for `CCN(CC)CCC[C@H](C)Nc1c2ccc(Cl)cc2nc2ccc(OC)cc12`, “inactive”. On the same count and under the same terms, as for `N[C@@H](CO)C(=O)NNCc1ccc(O)c(O)c1O`, the entry is “inactive”.

Turning to `O=C(O)[C@H]1CCCN(CCC=C(c2ccccc2)c2ccccc2)C1`, the compound was classed as inactive. For the compound `C=CCN1CCc2c(cc(O)c(O)c2Cl)[C@H](c2ccccc2)C1`, the compound was classed as inactive.

In the case of `N[C@H](CCC(=O)N[C@H](CSN=O)C(=O)NCC(=O)O)C(=O)O`, the result was inactive.

For the compound `OC[C@@H]1O[C@@H](n2cnc3c(Nc4ccccc4)ncnc32)[C@@H](O)[C@H]1O`, the result was inactive. On the same count and under the same terms, as for `CC(C)(C)NC[C@H](O)c1ccc(O)c(CO)c1`, the entry is “inactive”. On the same count and under the same terms, as for `N#C[C@@H](Cc1ccc(O)c(O)c1)C(=O)N1CCc2ccccc21`, the entry is “inactive”; as for `CC(C)[C@@H]1NC(=O)[C@H](CCCCN)NC(=O)[C@H](Cc2c[nH]c3ccccc23)NC(=O)[C@H](Cc2ccc(O)cc2)NC(=O)[C@H](C)N(C)C(=O)[C@H](Cc2ccccc2)NC1=O`, “inactive”; as for `CN1[C@@H]2CC[C@H]1CC(OC(=O)[C@@H](CO)c1ccccc1)C2` (stereo not given in full), “inactive”. Consider `C=C[C@@]1(C)CC(=O)[C@@]2(O)[C@@]3(C)[C@H](O)CCC(C)(C)[C@@H]3[C@H](O)[C@H](OC(C)=O)[C@]2(C)O1`, for which the compound was classed as inactive. Consider `Nc1ncnc2c1nc(Br)n2[C@@H]1O[C@H]2COP(=O)(O)O[C@@H]2[C@H]1O`, for which the compound was called inactive. Same read-out and setting: as for `CCOC(=O)C1=C(C)NC(C)=C(C(=O)OC)[C@H]1c1cccc([N+](=O)[O-])c1`, the entry is “inactive”.

For the next experiment the target is unchanged. Nature of the experiment: Counterscreen for Glucocerebrosidase Inhibitors: qHTS Assay for Coffee Bean alpha-Galactosidase at pH 5.9 (AID 998). The following applies: coffee bean alpha-galactosidase enzyme assay; series mostly up to 76.9 µM. The method, boiled down:
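Green coffee bean enzyme (2 nM final) was incubated with compounds (0.7 nM–77 uM) and 4-methylumbelliferyl alpha-D-galactopyranoside (80 uM) in citrate buffer pH 5.9, 20 min at room temperature. High-pH stop; fluorescence 365/440 nm; AC50 from Hill fits.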
Consider `Cc1ccc(C(=O)O[C@@H](C(=O)O)[C@@H](OC(=O)c2ccc(C)cc2)C(=O)O)cc1` (tested in a mixture with another compound), for which the result was inactive. In the case of `CC(=O)O[C@@H]1[C@H]([N+]2(C)CCCCC2)C[C@@H]2[C@@H]3CC[C@@H]4C[C@@H](OC(C)=O)[C@H]([N+]5(C)CCCCC5)C[C@@]4(C)[C@H]3CC[C@]21C`, the call was inactive. The same measure, in the same setting: as for `COc1ccc2c(c1)CCC1C2CC[C@]2(C)[C@H](NCCCCCCN3C(=O)C=CC3=O)CC[C@@H]12` (stereo not given in full), the entry is “inactive”; as for `CN1[C@@H](CC(=O)c2ccccc2)CCC[C@@H]1C[C@@H](O)c1ccccc1`, “inactive”; as for `CC[C@@H]1CN2CCc3cc(OC)c(OC)cc3[C@H]2C[C@@H]1C[C@@H]1NCCc2cc(OC)c(OC)cc21`, “inactive”. On the same count and under the same terms, as for `CC(C)[C@@H]1NC(=O)[C@H](CCCCN)NC(=O)[C@H](Cc2c[nH]c3ccccc23)NC(=O)[C@H](Cc2ccc(O)cc2)NC(=O)[C@H](C)N(C)C(=O)[C@H](Cc2ccccc2)NC1=O`, the entry is “inactive”.
